Bioassay records: PubChem BioAssay, Buhrlage Lab, Dana-Farber Cancer Institute and Novartis Institutes for BioMedical Research (Cambridge, Mass)
Most compounds without a hit are left out; they make up all but 5% or so of the library.
USP10 block – human USP10 deubiquitinase inhibition. 47,000 compounds, 1.1% hits. purified USP10, Ub-rhodamine fluorescence, 60 min. inhibition, % at 20 µM
USP7 block – blocks human USP7 ubiquitin-rhodamine cleavage | Q93009 | purified USP7, Ub-rhodamine cleavage fluorescence | inhibition, % at 20 µM | 47,000 compounds, 0.3% hits | AID 1645854
UCHL1 block – human UCHL1 deubiquitinase inhibition. 47,000 compounds, 0.2% hits. inhibition, % at 20 µM. purified UCHL1, Ub-rhodamine cleavage fluorescence. P09936
USP8 block – blocks human USP8 ubiquitin-rhodamine cleavage; P40818; purified USP8, Ub-rhodamine cleavage fluorescence, 30 min; inhibition, % at 20 µM; 47,000 compounds, 4.2% hits; AID 1645853
Starred values were filed as active, the others as inactive; . = no result given. Cut-off read from the data, not from the text of the source: active = inhibition above about 30%; inactive = the rest.

SMILES	USP10 block	USP7 block	UCHL1 block	USP8 block
O=C(Cn1c(=O)c2c(ncn2C2CCCC2)n(Cc2ccccc2)c1=O)NCC1CCCO1 (stereo unspecified)	-4.8	-2.4	-2.6	-13.2
O=C1CC(c2ccc(Cl)cc2)c2c(nc(-c3ccccc3)[nH]c2=O)N1 (stereo unspecified)	12.0	16.1	0.7	61.4*
COCCn1ccc2ccn(Cc3nc(-c4ccccc4)no3)c(=O)c21	-2.2	-0.4	-2.5	-32.8
CCOc1ccc(CCNC(=O)c2nnc(Cc3ccc(Cl)cc3)o2)cc1OCC	4.1	0.1	-4.6	-2.5
CCOC(=O)CCC(=O)Nc1c(C(=O)Nc2ccc3c(c2)OCCO3)oc2ccccc12	-1.3	3.6	1.6	-51.0
Cc1nn(-c2ccccc2)c2c1N=C1C(Cl)=CC(Cl)=CN1C21C(=O)Nc2ccccc21 (stereo unspecified)	3.5	65.3*	14.9	93.7*
COC(=O)c1ccccc1NC(=O)COC(=O)CCc1ccccc1	8.0	9.8	5.6	34.8*
Cc1ccccc1CNC(=O)c1cc2occc2c(Nc2ccc(F)cc2)n1	23.8	11.0	1.7	55.4*
O=C(Cn1cc(-c2ccccc2)oc1=O)NCc1ccc(Cl)cc1	-1.6	-1.3	0.9	30.6*
O=c1c2[nH]c3ccccc3c2ncn1CCC1=CCCCC1	15.8	6.1	2.3	-17.6
O=C(N[C@@H]1CC[C@H]2Oc3ccccc3N[C@H]2[C@@H]1O)c1cccnc1	-1.6	1.2	0.5	-8.9
O=C(CCN1C(=O)c2cccnc2Sc2ccccc21)NCC1CCCO1 (stereo unspecified)	0.0	4.6	0.4	-0.7
CCN1CCC2(CN(CCOC)CC23CCN(C(=O)NC(C)C)CC3)C1=O (stereo unspecified)	-0.4	2.6	0.5	-1.2
COc1ccccc1OCCCn1c(C2CC(=O)N(c3ccccc3F)C2)nc2ccccc21 (stereo unspecified)	-2.7	-7.0	-0.7	-2.9
Cc1ccc(S(=O)(=O)Nc2ccc(S(=O)(=O)Nc3ccc(F)cc3)cc2)cc1	8.2	3.2	6.7	10.8
Cn1ccc2ccn(CC(=O)Nc3cccc(Cl)c3)c(=O)c21	0.8	.	1.0	0.7
Cc1ccc(-c2cc(C(=O)Nc3ccc4c(c3)OCCO4)c3ccccc3n2)o1	0.5	-15.9	8.0	28.3
O=C(c1ccc2cc[nH]c2c1)N1CCC(Nc2cccnc2)C1 (stereo unspecified)	10.0	-29.2	20.6	83.2*
O=C(c1cc(Cl)nc2ccccc12)N1CCc2ccccc2C1	6.4	-11.9	0.1	33.1*
O=C1CC(C(=O)Nc2ccccc2Cl)n2nc(-c3ccccc3)cc2N1 (stereo unspecified)	3.8	7.7	-0.4	30.8*
CC(C)NC(=O)c1cccnc1N1CCNC(c2ccccc2)C1 (stereo unspecified)	1.6	1.5	1.8	0.1
O=c1[nH]cccc1NS(=O)(=O)c1ccc(F)cc1	-1.1	-54.3	26.0	92.8*
O=C(c1cc(-c2ccccc2)n[nH]1)N1CCC(Nc2cccnc2)C1 (stereo unspecified)	-9.9	-8.4	-8.5	58.4*
COc1cc2c(=O)n(CC3CCCO3)c(=O)n(CC(=O)c3ccc4c(c3)OCO4)c2cc1OC (stereo unspecified)	32.7*	-5.0	-2.7	47.4*
CCCCC/C=C/C=C/C(=O)OC1C(O)CC(c2ccc3c(c2O)C(=O)c2c(O)cc4cc(C)cc(O)c4c2C3=O)OC1C (stereo unspecified)	27.4	-1.0	19.0	57.4*
SMILES	USP10 block	USP7 block	UCHL1 block	USP8 block
Cc1ccc2[nH]c3c(=O)n(CCC4=CCCCC4)cnc3c2c1	0.6	10.3	3.2	30.7*
CCC[C@H]1O[C@@H]2CC(=O)O[C@@H]2C2=C1C(=O)c1c(O)cccc1C2=O	-14.2	-39.7	14.3	-6.8
COc1cccc(NC(=O)C2C3C=CC4(O3)C2C(=O)N(CCc2ccccc2Cl)C4C(=O)NC2CCCCC2)c1 (stereo unspecified)	-0.6	-24.8	-2.5	4.5
COC(=O)c1ccc(C2c3[nH]c4ccccc4c3C[C@@H]3C(=O)N(c4ccc5c(c4)OCCO5)C(=O)N23)cc1 (stereo partly specified)	47.7*	8.1	0.6	5.1
Cc1ccc(S(=O)(=O)N2CCC3(CC2)NC(=O)c2ccccc2N3)cc1C	1.2	5.1	2.6	7.2
COc1cc(Cl)cc(CNC(C)C(=O)O)c1O (stereo unspecified)	-1.0	1.4	-1.6	65.8*
CCOC(=O)c1cc2c(ccn2C)n1CC(=O)N1CCN(c2ccccc2)CC1	-5.5	-5.5	-4.5	-12.0
COc1ccccc1N1CCN(C(=O)c2ccc3c(=O)n(CCc4ccccc4)c(=O)[nH]c3c2)CC1	40.2*	6.8	5.6	29.5
CC1=C[C@H]2N(c3ccc(C)cc31)[C@H](C(=O)C(C)(C)C)[C@@H](C(=O)c1ccccc1)[C@]21C(=O)Nc2ccccc21	-9.9	-5.6	-4.9	79.9*
CC(C)NC(=O)c1ccc(OCC2CCN(C(=O)C3CCCC3)CC2)cc1	-2.6	0.9	0.4	4.6
O=C1COc2ccc(-c3cc4n(c3)CCc3cc5c(cc3-4)OCO5)cc2N1	-4.4	-7.2	-0.6	42.5*
